Hits are enriched below; roughly 20% of the tested compounds scored in any of these assays.
Pf growth 96h: P. falciparum growth inhibition at 96 hour, primary screen for plastid delayed-death inhibitors; P. falciparum luciferase reporter growth, 96 h; hit rate 6.9% among 320,000; Potency, µM (series often up to 28.7 µM), hits mostly inhibitors
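96 h incubation, 37 C, 5% CO2, of luciferase-reporter P. falciparum-infected RBCs (2% hematocrit, 0.05% parasitemia final) with test compounds; endpoint luminescence.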
Pf growth 48h: P. falciparum growth inhibition at 48 hours (one generation); P. falciparum luciferase growth in erythrocytes, 48 h; hit rate 5.9% among 310,000; Potency, µM (series often up to 28.7 µM), most hits filed as inhibitors
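Parasite viability was followed by luminescence of a genomically integrated firefly luciferase. Cultures held 0.1% parasitemia at 2% hematocrit (final), incubated under 5% CO2 at 37 C.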
CHX counter: counter-screen for Shiga toxin inhibitors: cycloheximide protein synthesis inhibition | cell reporter, cycloheximide protein synthesis inhibition counterscreen | max response, % | hit rate 12% among 300,000; in the data active = max response mostly above about 13%, no sharp cut-off; inactive = mostly below about 14%; also: read at 38.3 µM for the half of the compounds with a filed dose
HCMV antiviral: human cytomegalovirus inhibition | AID 1259415 | hit rate 4.5% among 410,000 | activity change, negative = inhibition, % at 57.5 µM | HFF cells, HCMV-luciferase reporter, 72 h; active compounds read low; in the data active = activity change below about -60%; inconclusive = no clear call, values can overlap the other calls; inactive = above about -39%
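Human foreskin fibroblasts infected with luciferase-reporter HCMV at MOI 1 PFU/cell, compounds at two doses. Luciferase measured 72 h post infection; normalized to buffer-only basal and Salinomycin (10uM) controls.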
Shiga toxin inh: inhibitors of Shiga toxin in Vero cells; Vero cells, Shiga toxin protein synthesis inhibition reporter; hit rate 9.2% among 290,000; inhibition, % at 38.7 µM; AID 2315; in the data active = inhibition mostly above about 28%, no sharp cut-off; inactive = mostly below about 43%
A number is an active result; [ ] = remark or other dose. Unless noted, calls follow the shape of the dose curve; as a rule, active = well fitted inhibition curve with a large enough effect; inconclusive = small, poorly fitted or top-dose-only effect, or another doubt; inactive = no such curve, though single readings can be large or run the other way.

Cc1cc(C)nc(/N=C(\N)Nc2ccc(OCc3ccccc3)cc2)n1 was read as Pf growth 96h inactive, Pf growth 48h inconclusive, CHX counter inactive, HCMV antiviral -75 and Shiga toxin inh inactive.
Screening COc1cccc(CC(=O)OCC(=O)N(C)CC(=O)Nc2ccc(Cl)c(C(F)(F)F)c2)c1 returned Pf growth 96h inactive, Pf growth 48h inactive and HCMV antiviral inactive.
For CC(=O)c1cc(CN2CCN(CC=C(C)C)C(CCO)C2)cs1 (stereo not given) the results were Pf growth 96h inactive, Pf growth 48h inactive, CHX counter inactive, HCMV antiviral inconclusive and Shiga toxin inh inactive.
CCCOc1ccc(-c2nc(SCC(=O)c3ccc(Cl)cc3)n[nH]2)cc1 was read as HCMV antiviral inactive.
COc1cccc(C(=O)NCC(=O)OCC(=O)c2ccccc2)c1 was read as Pf growth 96h inactive, Pf growth 48h inactive, CHX counter 29, HCMV antiviral inactive and Shiga toxin inh 83.
For CO/N=C(/COc1ccc(F)cc1)c1ccc(OC)cc1 the results were Pf growth 96h inactive, CHX counter inactive, HCMV antiviral -103 and Shiga toxin inh inactive.
`COc1ccc(C(=O)NNC(=O)C(NC(=O)c2cc(OC)cc(OC)c2)C(C)C)cc1` (stereo not given) gave Pf growth 96h inactive, Pf growth 48h inactive and HCMV antiviral inconclusive.
Screening COc1ccc([C@H]2C[C@@H](n3cc(C4CC4)nn3)[C@H](O)CN2C(=O)c2cccs2)cc1 returned HCMV antiviral inactive.
`COc1ccccc1CNC(=O)C1CCCN1S(=O)(=O)c1ccc2c(c1)C(C)(C)C(=O)N2C` (stereo not given) gave HCMV antiviral inactive.
Screening CCOC(=O)CN(C(=O)CSc1nnc2c(n1)[nH]c1ccccc12)c1ccccc1 returned Pf growth 96h inconclusive, Pf growth 48h 7.4µM, CHX counter inactive, HCMV antiviral inactive and Shiga toxin inh inactive.
CCOCC(=O)N1CCN(c2ccccc2OC)CC1 was read as Pf growth 96h inactive, Pf growth 48h inactive, CHX counter inactive, HCMV antiviral inactive and Shiga toxin inh inactive.
Screening CC(NC(=O)COC(=O)c1cc2ccccc2cc1O)c1ccccc1 (stereo not given) returned Pf growth 96h inactive, Pf growth 48h inactive and HCMV antiviral inactive.
For Cc1cccc(NC(=O)Cn2ncc3c4ccccc4n(Cc4ccccc4)c3c2=O)c1C the results were HCMV antiviral inactive.
`CCC1S/C(=N/S(=O)(=O)c2ccc(N)cc2)NC1=O` (stereo not given) gave HCMV antiviral inactive.
`CNC(=S)N1N=C(c2ccc(C)cc2)CC1c1ccc(N(C)C)cc1` (stereo not given) gave Pf growth 96h inconclusive, Pf growth 48h inconclusive, CHX counter 42.5, HCMV antiviral inactive and Shiga toxin inh inactive.
For COc1ccc(C(=O)ON=C2CCN(c3ccc([N+](=O)[O-])cc3)CC2)cc1 the results were Pf growth 96h inconclusive, Pf growth 48h inactive, CHX counter inactive, HCMV antiviral inactive and Shiga toxin inh inactive.
For COc1cc(SC)ccc1C(=O)Nc1ccc(Cl)cn1 the results were Pf growth 96h inconclusive, Pf growth 48h inactive, CHX counter 33, HCMV antiviral -75 and Shiga toxin inh 77.
Screening Cc1ccc(N2CC(C(=O)Nc3ccc4c(c3)OCCO4)CC2=O)cc1C (stereo not given) returned Pf growth 96h inactive, Pf growth 48h inactive, CHX counter inactive, HCMV antiviral inactive and Shiga toxin inh 53.
Screening CN(C(=O)c1ccccc1C(=O)OCC(=O)c1ccccc1)c1ccccc1 returned Pf growth 96h 12µM, Pf growth 48h inconclusive and HCMV antiviral inactive.
CCCCCCc1cc2cc(S(=O)(=O)c3ccc(F)cc3)c(=O)oc2cc1O was read as Pf growth 96h inactive, Pf growth 48h inactive, CHX counter inactive, HCMV antiviral inactive and Shiga toxin inh inactive.
Screening Cc1ccc2ccccc2c1COC(=O)c1nonc1N returned Pf growth 48h inactive, CHX counter inactive, HCMV antiviral inactive and Shiga toxin inh inactive.
`CCN(CC)CCCNC(=O)CN1C(=O)COc2ccc(S(=O)(=O)N3CCC(C)CC3)cc21` gave HCMV antiviral inactive.
Screening CC(=O)c1c2c3c(c(Br)ccc3n(C)c1=O)C(=O)c1ccccc1-2 returned Pf growth 96h inactive, Pf growth 48h inactive, CHX counter inactive, HCMV antiviral inconclusive and Shiga toxin inh inactive.
For CCN(CC)CCOC(=O)c1ccc(NC(=O)c2ccc(Cl)c(S(=O)(=O)N3CCCCCC3)c2)cc1 the results were Pf growth 96h 4.1µM, Pf growth 48h inconclusive, CHX counter inactive, HCMV antiviral inconclusive and Shiga toxin inh inactive.
`N/C(=N\N=C\c1cccc([N+](=O)[O-])c1)c1nonc1N` gave Pf growth 96h inactive, Pf growth 48h inactive, CHX counter 49.7, HCMV antiviral inactive and Shiga toxin inh 75.7.
Screening OC1(c2ccccc2F)CCN(Cc2nnc(-c3ccccc3)o2)CC1 returned Pf growth 48h inconclusive, CHX counter 20, HCMV antiviral inactive and Shiga toxin inh inactive.

Assay outcomes deposited in PubChem by National Center for Advancing Translational Sciences (NCATS).
